Consider 40 compounds from ChEMBL document CHEMBL1157539, “Thousands of chemical starting points for antimalarial lead identification” (Nature, 2010).

One may read the Inhibition as the drop in the measured response relative to a control, in per cent. High values mean strong suppression, low ones little suppression.

One assay deals with Plasmodium falciparum. The assay can be described thus: GSK_TCMDC: Inhibition of Plasmodium falciparum 3D7 in whole red blood cells, using parasite LDH activity as an index of growth. Test compounds present at 2uM. The format is functional.
Compound `CCCN(CCC)CCCN(CCCN(CCC)CCC)c1cc(C)nc(Nc2ccc(Cl)cc2)n1.Cl` showed an Inhibition of 100%.

The compound `COc1c(I)cc(Cc2cnc(N)nc2N)cc1I` registered an Inhibition of 91%.

Compound `Cc1ccccc1CCNC(=O)c1ccc(N2CCN(c3ccncc3)CC2)nc1.O=C(O)C(F)(F)F` displayed an Inhibition of 95%.

Take `CC12CCC(CN(CC(O)Cn3c4ccccc4c4cc(I)ccc43)C1)C2(C)C.Cl` (stereo not given): the Inhibition is given as 94%.

The compound `CCCCc1ccc(C(=O)Nc2ccc3nc(N4CCN(C)CC4)cc(C)c3c2)cc1` registered an Inhibition of 90%.

The test system of the next assay is Plasmodium falciparum. Kind of assay: GSK_TCMDC: Inhibition of Plasmodium falciparum Dd2 in whole red blood cells, using parasite LDH activity as an index of growth. Test compounds present at 2uM. The format is functional.
Take `Nc1nc(N)c2nc(C3CC=CCC3)c(N)nc2n1` (stereo not given): the Inhibition stood at 0%.

Compound `C=CCOC(=O)N1CCC(CNCc2ccc(-c3ccc(-c4nc5ccccc5[nH]4)s3)cc2)C1.O=C(O)C(F)(F)F` (stereo not given) registered an Inhibition of 76%.

`COc1ccccc1C(=O)C1CCCN(C(=O)c2ccccc2C(F)(F)F)C1` (stereo not given) came in with an Inhibition of 84%.

In turn, `CCc1c(CCNCCCCCCNC(C)Cc2ccc3c(c2CC)OCO3)ccc(OC)c1OC.Cl` (stereo not given) yielded an Inhibition of 64%.

Turning to `O=C(NCCN1CCCCC1)c1ccc(CNC(=O)c2ccc(O)c(-c3cccc(C(F)(F)F)c3)c2)cc1`, the Inhibition was found to be 47%.

The compound `CN(C(=O)Nc1ccc(C(F)(F)F)cc1)C1CCN(CCCCCNC(=O)/C=C/c2ccc(Cl)c(Cl)c2)CC1` returned an Inhibition of 38%.

The compound `Cc1ccc2[nH]c(-c3cc(-c4cccc(C#N)c4)cnc3N)nc2c1.O=C(O)C(F)(F)F` showed an Inhibition of 99%.

The compound `Cl.Cn1c(=N)n(CC(=O)N2CCc3ccc(Cl)cc3C2Cc2ccc(Cl)c(Cl)c2)c2ccccc21` (stereo not given) came in with an Inhibition of 52%.

The compound `Cc1ccccc1N1CCN(c2ccc(C(=O)Nc3ccccc3)cn2)CC1.O=C(O)C(F)(F)F` returned an Inhibition of 69%.

Regarding `CCN(CC)CCN(Cc1ccc(-c2ccc(C(F)(F)F)cc2)cc1)C(=O)Cn1c(SCc2ccc(F)cc2)nc(=O)c2ccccc21.O=C(O)C(O)C(O)C(=O)O`, the Inhibition was 48%.

In turn, `COc1ccc(C(=O)N2CCC3(CC2)C(=O)N(CC(=O)NCC2CCCCC2)CN3c2ccccc2)cc1` yielded an Inhibition of 99%.

The compound `COc1cc2nc(N3CCN(c4nc(N)c5cc(OC)c(OC)cc5n4)CC3)nc(N)c2cc1OC` yielded an Inhibition of 99%.

Consider `Br.c1ccc(-c2ccc(-c3csc(Nc4ccncc4)n3)cc2)cc1`, for which the Inhibition is 97%.

Compound `COc1ccc2nccc([C@@H](O)CN3CCC(NC(=O)c4nc(Cl)c(Cl)c(N)c4Cl)CC3)c2c1.CS(=O)(=O)O` had an Inhibition of 17%.

The compound `CN1CCN(c2ccc(Nc3c(C(N)=O)cnc4cc(-c5ccoc5)ccc34)cc2)CC1.Cl` came in with an Inhibition of 99%.

Consider `CCCc1cc(Cc2cnc(N)nc2N)cc(CCC)c1OCCCC(=O)OCC`, for which the Inhibition was 0%.

`CC(C)c1cccc(C(C)C)c1NC(=O)NNC(=O)c1ccc(CCN2CCC(c3nc(COCC(F)(F)F)c(-c4ccc(F)cc4)o3)CC2)cc1` had an Inhibition of 34%.

As to `COc1c(C2CCN(CCCCNC(=O)c3oc(-c4ccc(Cl)cc4)cc3CO)CC2)ccc2c1CCCC2`, the Inhibition turned out to be 95%.

On to `FC(F)(F)c1ccc(CNCC2CCN(Cc3ccc4c(c3)OCO4)CC2)cc1.O=C(O)C(F)(F)F`, for which the Inhibition worked out at 12%.

For `COc1c(C(=O)NC2CCN(Cc3ccccc3)C2)cnc2ccccc12.Cl` (stereo not given), the Inhibition is given as 12%.

Consider `CC(=O)Nc1cccc(Nc2nccc(Nc3ccc(Oc4ccccc4)cc3)n2)c1.Cl`, for which the Inhibition is on record as 99%.

Turning to `COc1ccc(-c2cccc(NC(=O)c3ccc(Cl)cc3)c2)cc1CN1CCCN(C)CC1.O=C(O)C(F)(F)F`, the Inhibition stood at 95%.

`COc1cc2ncnc(Nc3ccc(OCc4ccccc4Br)c(Cl)c3)c2cc1OC.Cl` displayed an Inhibition of 6%.

`O=S(=O)(c1c(Cl)cc(Cl)cc1Cl)N1CCCCC(c2ccc(Cl)cc2)=N1` came in with an Inhibition of 93%.

The compound `CCc1cn2c3c(cc(C(=O)N[C@@H](Cc4ccccc4)[C@H](O)CNC4CCOCC4)cc13)N(C(C)C)S(=O)(=O)CC2.O=CO` registered an Inhibition of 99%.

The compound `Cc1cccc2nc(-c3ccc(-c4ccc(CN5CCC(C(N)=O)CC5)cc4)s3)[nH]c12.O=C(O)C(F)(F)F` showed an Inhibition of 51%.

As to `CC(C)NCC(O)COc1ccc(Cc2ccc(OCC(O)CNC(C)C)cc2)cc1.Cl` (stereo not given), the Inhibition is 18%.

Take `O=C(NC1CCN(Cc2ccccc2)CC1)c1ccc2c(=O)n(Cc3ccc(Cl)cc3)c(=S)[nH]c2c1`: the Inhibition was determined as 100%.

The compound `CO/C(=C\C=C\c1cc2cc(Cl)c(Cl)cc2[nH]1)C(=O)NCCCN1CCN(c2ccncc2)CC1` yielded an Inhibition of 96%.

Compound `COc1ccc2nccc([C@@H](O)CN3CCC(NC(=O)C(c4ccsc4)N4CCN(c5ccccc5OC)CC4)CC3)c2c1` (stereo not given in full) came in with an Inhibition of 50%.

In the case of `COc1ccc2nc(C)cc(Nc3ccc(Oc4ccc(Cl)c5ccccc45)c(Cl)c3)c2c1`, the Inhibition came out at 100%.

Regarding `O=C(Nc1cccc(N2CCC(NCCCc3ccncc3)CC2)c1)c1cccc(C(F)(F)F)c1`, the Inhibition amounted to 50%.

Consider `CCN(CC)c1ccc(C(=O)Cn2ccc(=N)cc2)cc1`, for which the Inhibition is 64%.

With `CC(C)CCN1CCC(Oc2ccc(NC(=O)c3ccc(F)cc3)cc2Cl)CC1.O=C(O)C(F)(F)F`, the Inhibition came to 88%.

On to `Cc1[nH]c(C)c(-c2ccc(OCc3ccc(OC(F)(F)F)cc3)nc2)c(=O)c1Cl`, for which the Inhibition is reported as 96%.

In turn, `CCCN(CCC)CCCN(CCCN(CCC)CCC)c1cc(C)nc(Nc2ccc(Cl)cc2)n1.Cl` showed an Inhibition of 100%.

`COc1c(I)cc(Cc2cnc(N)nc2N)cc1I` returned an Inhibition of 0%.

Consider `Cc1ccccc1CCNC(=O)c1ccc(N2CCN(c3ccncc3)CC2)nc1.O=C(O)C(F)(F)F`, for which the Inhibition was 20%.

In turn, `CC12CCC(CN(CC(O)Cn3c4ccccc4c4cc(I)ccc43)C1)C2(C)C.Cl` (stereo not given) registered an Inhibition of 82%.

In the case of `CCCCc1ccc(C(=O)Nc2ccc3nc(N4CCN(C)CC4)cc(C)c3c2)cc1`, the Inhibition turned out to be 21%.
